CHX counter = Cycloheximide Counterscreen for Small Molecule Inhibitors of Shiga Toxin; cell reporter, cycloheximide protein synthesis inhibition counterscreen; AID 2314, 2010; actives 12% (n = 300,000); max response, %; in the data active = max response mostly above about 13%, no sharp cut-off; inactive = mostly below about 14%; also: read at 38.3 µM for the half of the compounds with a filed dose; 0% is about no effect
Shiga inhibitor = A qHTS for Small Molecule Inhibitors of Shiga Toxin | Vero cells, Shiga toxin protein synthesis inhibition reporter | inhibition, % at 38.7 µM | actives 9.2% (n = 290,000); in the data active = inhibition mostly above about 28%, no sharp cut-off; inactive = mostly below about 43%; also: 0% is about no effect
Pf growth 96h = Primary qHTS for delayed death inhibitors of the malarial parasite plastid, 96 hour incubation | actives 6.9% (n = 320,000) | AID 504834, 2011 | P. falciparum luciferase reporter growth, 96 h | Potency, µM (series often up to 28.7 µM), without a hit: at the top dose activity change, negative = inhibition, usual class: inhibitors; also: potency is read from the fitted curve at half-maximal effect; % is scaled to controls: 0 for no effect and ±100 for the full control effect
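P. falciparum expressing integrated firefly luciferase grown in erythrocytes (2% hematocrit, 0.05% parasitemia final) with compounds for 96 hours at 37 C, 5% CO2. Growth inhibition read as loss of luminescence after adding luciferase detection reagent.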
Pf growth 48h = Primary qHTS for delayed death inhibitors of the malarial parasite plastid, 48 hour incubation | P. falciparum luciferase growth in erythrocytes, 48 h | Potency, µM (doses to about 28.7 µM), without a hit: at the highest dose activity change, negative = inhibition, usual class: inhibitors | actives 5.9% (n = 310,000) | AID 504832, 2011; also: potency is read from the fitted curve at half-maximal effect; % is scaled to controls: 0 for no effect and ±100 for the full control effect
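Read-out is firefly luciferase luminescence from an integrated reporter in P. falciparum, so falling signal marks reduced parasite growth. Infected erythrocytes were at 2% hematocrit and 0.1% parasitemia (final) in Albumax-supplemented RPMI 1640.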
NS1 function inh = qHTS Assay for Inhibitors of Influenza NS1 Protein Function; actives 0.4% (n = 270,000); Potency, µM (top dose mostly 46.1 µM), inactives show at the top dose activity, positive = more growth; AID 2326, 2010; calls by dose curve; also: potency is read from the fitted curve at half-maximal effect; actives are rising curves; nearly all actives have a fitted effect of over 50% in size
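In this qHTS, NS1 from influenza A is expressed in budding yeast, where it slows growth. Cells are switched from glucose to 2% galactose medium (pH 6.0, -URA), treated with compound, and growth recovery is read at OD600.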
* = called active by the depositor; i = inactive; u = inconclusive; x = not tested or not shown; [ ] = another dose, or the depositor's remark. Compounds with a hit are over-represented: about 21% of the library has one in this group of screens. Unless noted, calls follow the shape of the dose curve; as a rule, active = well fitted inhibition curve with a large enough effect; inconclusive = small, poorly fitted or top-dose-only effect, or another doubt; inactive = no such curve, though single readings can be large or run the other way.

SMILES	CHX counter	Shiga inhibitor	Pf growth 96h	Pf growth 48h	NS1 function inh
CCOC(=O)c1c(C)[nH]c(C)c1C(=O)CSc1nc(N)cc(=O)[nH]1	-6	-3	59%	x	5%
COc1ccc(CCn2c(C3CCCCC3)nc3c(c(=O)c4ccccc4n3C)c2=O)cc1OC	1	-6	4.7µM*	3.3µM*	-2%
NC(N)=N/N=C/c1ccc(OCc2ccccc2)cc1	-2	20	1.5µM*	1.5µM*	-7%
O=C1SCCC1NC(=O)C(c1ccccc1)c1ccccc1 (centres undefined)	-2	13	-15%	84%	6%
COc1ccc(C(=O)c2c(C)oc3ccc(O)cc23)c(OC)c1	9	27	15%	10%	0%
Cc1cc([N+](=O)[O-])ccc1NC(=O)/C=C/c1cccs1	42*	59*	-23%	103%	0%
C[C@@H](NC(=O)c1nc[nH]c1C(=O)NCc1ccc(CNC(=O)OC(C)(C)C)cc1)c1ccccc1	x	x	u	12µM*	x
Cc1ccc(NC(=O)c2cccc(S(=O)(=O)N3CCCC3)c2)nc1	x	x	33%	36%	x
CS(=O)(=O)N(CC(=O)N1CCCC1)c1ccc(Cl)cc1Cl	-2	-5	0%	33%	1%
Cc1ccc(NC(=O)CS(=O)(=O)c2c[nH]c3ccccc23)c(C)c1	-2	-7	-11%	4%	5%
CC(=O)C1=C(C)Nc2ncnn2C1c1ccccc1Cl (centres undefined)	-1	-8	0.52µM*	12%	-1%
COc1ccc(OC)c(CN2CCN(C(=O)c3cc4ccccc4cc3O)CC2)c1	-2	12	2.3µM*	4.7µM*	1%
CCOc1ccccc1NC(=O)CCNC(=O)Cn1ccc2ccccc2c1=O	-1	-5	-2%	-8%	-7%
O=C(NCC1CCCO1)Nc1cc(Cl)cc(Cl)c1 (centres undefined)	6	21	-2%	16%	-8%
Cc1cc(N)c2cc(NC(=O)Nc3ccc4nc(C)cc(N)c4c3)ccc2n1	x	x	u	1.2µM*	-77%
CCCOc1ccc(Cc2c(Cl)nc(SC)nc2OC)cc1	-1	11	-2%	12%	-6%
CCc1cc(-c2n[nH]c(C)c2-c2nc3ccccc3s2)c(O)cc1OCC(=O)NN	-4	4	17%	5.2µM*	x
Cc1cc([N+](=O)[O-])ccc1N1C(=O)c2ccc(C(=O)Nc3ccccc3C(=O)O)cc2C1=O	-1	27	-29%	0%	4%
Cc1ccc(CNC(=O)c2cncc(Br)c2)cc1	7	29	0%	22%	-4%
CCc1ccc(C(=O)NNc2ccc(Cl)cc2)cc1	48*	59*	49%	-10%	-68%
Cc1ccc2oc(=O)cc(/C=C/c3ccccc3)c2c1	-3	12	-22%	-7%	-21%
O=C(/C=C/c1cccc([N+](=O)[O-])c1)N1CCN(S(=O)(=O)c2cccs2)CC1	-4	-7	u	-6%	3%
CCOC(=O)c1cc(-c2cccs2)[nH]n1	22*	60*	34%	36%	-7%
CCN1CCN(c2oc(-c3ccccc3)nc2S(=O)(=O)c2ccc(C)cc2)CC1	x	x	12µM*	13µM*	x
COc1cc(-c2cc3nc(C)c(C)c(=O)n3[nH]2)cc(OC)c1OC	2	-9	97%	10µM*	7%
SMILES	CHX counter	Shiga inhibitor	Pf growth 96h	Pf growth 48h	NS1 function inh
Oc1c(I)cc(Cl)c2cccnc12	-3	-14	u	u	-39%
Cc1cc(C(=O)CSCCCn2c(=O)[nH]c3ccccc32)c(C)n1C	-1	-1	3%	13µM*	-6%
COc1cccc(NC(=O)C2Cc3ccccc3CN2C(=O)c2ccco2)c1 (centres undefined)	54*	79*	-17%	u	-4%
COc1ccc(S(=O)(=O)c2c(O)c3ccc(C(=O)Nc4ccc(F)cc4F)cc3[nH]c2=O)cc1	-4	-5	u	18%	4%
CCOC(=O)c1cc(-c2ccco2)nc2c1c(C)nn2-c1ccccc1	-2	-7	14%	9.3µM*	-4%
COc1ccccc1CC(NC(C)=O)C(=O)NC1CCN(C(=O)Nc2cccc(F)c2)CC1 (centres undefined)	-3	-2	1.3µM*	-21%	-3%
CCN1c2ccccc2-c2nc3ccccc3n2C1c1ccccn1 (centres undefined)	2	33	u	u	-148%
COc1ccc2c3c1OC1C(O)C=CC4C(C2)[N+](C)(C)CCC341 (centres undefined)	-4	1	6%	2%[0.00184 µM]	2%
COC(=O)C1=C(C)N=c2s/c(=C/c3cccs3)c(=O)n2C1c1ccc(F)cc1 (centres undefined)	-1	-5	u	u	-3%
COc1ccc(Cc2nnc(NC(=O)Nc3ccc(F)cc3)s2)cc1	-3	x	u	u	5%
CCOc1ccc(S(=O)(=O)NCc2ccncc2)cc1NC(=O)c1ccccc1F	-2	-2	19%	29%	1%
Cc1cnc(C(=O)Nc2ccccc2C(=O)N2CCOCC2)cn1	-3	-9	3.7µM*	16%	5%
O=C(Nc1ccc(Cc2ccncc2)cc1)c1ccc(S(=O)(=O)N2CCCC2)cc1	-2	-2	34%	-22%[5.75 µM]	x
COC(=O)c1ccc2nc(C)c(C)nc2c1	9	3	208%	14%	1%
Cc1cc(NC(=O)CC2CCCC2)n(-c2nc3ccccc3[nH]2)n1	3	-12	5.9µM*	u	-15%
Cc1ccc(S(=O)(=O)Nc2ccc(-c3nc4ccc(C)cc4s3)cc2)cc1	-3	2	48%	50%	19%
Cc1ccc(S(=O)(=O)NC2CC(=O)N(c3ccc4c(c3)OCCO4)C2)cc1 (centres undefined)	x	x	-20%	1%	x
N/C(=N\OC(=O)Nc1ccccc1)c1cccc(C(F)(F)F)c1	29*	43*	u	u	5%
CN(CCc1ccccc1)C(=O)c1cc(COc2cccc(C(F)(F)F)c2)on1	23*	60*	-6%	58%	-37%
CC(C)c1ccc(/C=C2\SC(=S)N(CCC(=O)NCCCn3ccnc3)C2=O)cc1	61*	104*	u	u	4%
COCCCN1C2=C(C(=O)CC(C)(C)C2)C(c2ccc(O)c(OC)c2)C2=C1CC(C)(C)CC2=O	9	-5	-8%	u	17%
CC(C)Cn1c(N)c(C(=O)COC(=O)c2cc(-c3ccco3)nc3ccccc23)c(=O)n(C)c1=O	-3	-5	-6%[5.75 µM]	9.3µM*	u
Cc1sc(-n2c(C)ccc2C)c(C#N)c1C	-2	-10	10µM*	-22%	5%
Cc1cccc(NC(=O)c2cccc(NC(=O)Cc3cccs3)c2)c1	27*	92*	u	u	0%
CCC(=O)c1ccc(OCC(=O)Nc2cc(S(=O)(=O)N3CCCCC3)ccc2N2CCN(CC)CC2)cc1	x	x	9.3µM*	u	x
